From PubChem BioAssay
SRC2 inh – human SRC2 (NCOA2) inhibition; AID 651957; 370,000 compounds, 0.17% hits; Q15596; HEK293 GAL4-SRC2 luciferase reporter, luminescence; inhibition, % at 9 µM;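 active means inhibition above the mean inhibition of all tested compounds plus 3 SD, set per campaign, cut at about 52% in these data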
LRH-1 inv ag – NR5A2 inverse agonism in reporter assay; O00482; HEK293T StAR-luciferase reporter, LRH-1 transfected, 24 h; inhibition, % at 3.6 µM; 360,000 compounds, 0.13% hits; AID 602396;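 active means inhibition above the mean inhibition of all tested compounds plus 3 SD, cut at about 73% in these data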
GalR3 antagonist – human GalR3 antagonism. O60755. HEK293 GalR3-CNG cAMP membrane potential fluorescence; galR3 body fused to GalR1 C-terminus. inhibition, % at 3 µM. 360,000 compounds, 0.44% hits;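 active means inhibition above the screen-wide average plus 3 SD, cut at about 13% in these data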;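 further: forskolin and galanin both at EC90 stimulate the cells; cAMP rise reported by CNG channel membrane potential dye signal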
COUP-TFII inh – blocks human COUP-TFII nuclear receptor; P24468; HEK293T NGFI-A luciferase reporter, luminescence; inhibition, % at 8.6 µM; 370,000 compounds, 0.7% hits; AID 686940;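 active means inhibition above a per-plate cutoff, mean inhibition of test wells between control levels plus 3 SD, cut at about 38% in these data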;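 further: cells cotransfected with COUP-TFII expression vector driving the NGFI-A reporter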
NCOA3 inh – inhibitors of human steroid receptor coactivator 3 (SRC3); HEK293 GAL4-SRC3 luciferase reporter, luminescence; 360,000 compounds, 0.17% hits; inhibition, % at 3.6 µM; AID 588352; Q9Y6Q9;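 active means inhibition above a per-campaign cutoff, the mean of all compounds plus 3 SD, cut at about 60% in these data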;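 further: higher means less SRC3-driven luciferase light from the GAL4 reporter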
NCOA1 inh – inhibitors of human steroid receptor coactivator 1 (SRC1) | 360,000 compounds, 0.12% hits | inhibition, % at 3.6 µM | HEK293 GAL4-SRC1 luciferase reporter, luminescence | AID 588354 | Q15788;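 active means inhibition above the campaign mean plus 3 SD, with each screening campaign given its own cutoff, cut at about 60% in these data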
GalR3 conf – GalR3 (human) antagonism, confirmation; shares compounds with GalR3 antagonist; HEK293 GalR3 CNG cAMP biosensor, membrane potential fluorescence; galR3 fused to GalR1 carboxy tail; challenged with forskolin and galanin at EC90; inhibition, % at 3 µM; 1,600 compounds, 59% hits; AID 652245;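 active means inhibition above the primary screen's cutoff, the mean inhibition of all screened compounds plus 3 SD, cut at about 13% in these data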
HEK-CNG parental – counter-screen for GalR3 antagonists: nonspecific agonists in parental HEK-CNG cells | shares compounds with GalR3 antagonist | HEK293-CNG parental cells, cAMP membrane potential fluorescence; normalised: DMSO wells 0%, forskolin wells 100% | activation, % at 3 µM | 1,600 compounds, 10% hits; in the data active means activation above about 1.3%
Gal4-VP16 ctr – counter-screen for COUP-TFII antagonists: inhibitors of VP16; shares compounds with COUP-TFII inh; HEK293 Gal4-VP16 luciferase reporter, luminescence; inhibition, % at 8.5 µM; 2,500 compounds, 25% hits; in the data active means inhibition above about 13%
COUP-TFII conf – COUP-TFII (NR2F2) inhibition, confirmation assay; shares compounds with COUP-TFII inh; 2,500 compounds, 45% hits; AID 687008; HEK293 NGFI-A luciferase reporter, luminescence; inhibition, % at 8.5 µM;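 active means mean inhibition over three repeats above a set limit taken from the earlier primary screen, cut at about 38% in these data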
A number is an active result; - = inactive; . = no result given. Shown are actives, neighbours in structure and some others; about 1.1% of the full set was active somewhere.

SMILES	SRC2 inh	LRH-1 inv ag	GalR3 antagonist	COUP-TFII inh	NCOA3 inh	NCOA1 inh	GalR3 conf	HEK-CNG parental	Gal4-VP16 ctr	COUP-TFII conf
COc1cc(C(=O)NCc2ccccc2)ccc1OC(F)F	-	-	-	-	-	-	.	.	.	.
Cc1ccc(-c2c(NC(=O)c3ccccc3)nc3ncccn23)cc1	-	.	.	-	.	.	.	.	.	.
COc1ccc(C(=O)Nc2ccc(NC(=O)c3ccccc3)cc2)cc1S(=O)(=O)N1CCOCC1	-	-	-	-	-	-	.	.	.	.
CCCCn1c(=O)[nH]c(=O)c2c1nc(Cn1ncc(Cl)c(Cl)c1=O)n2CCC	-	-	23	-	-	-	20	-	.	.
CCOc1ccccc1N1CCN(C(=O)c2cc3cc(OC)ccc3[nH]2)CC1	.	-	.	.	-	-	.	.	.	.
COc1ccc(S(=O)(=O)Nc2ccc3c(c2)OCO3)cc1OC	-	-	-	-	-	-	.	.	.	.
CCN=C1NC(CCc2ccccc2)C(C(=O)OC)=C(C)N1Cc1ccccc1C(F)(F)F (stereo unspecified)	-	.	-	-	.	.	.	.	.	.
COC(=O)c1cc(-c2ccc(C(C)(C)C)cc2)c(=O)n2c1CCC2	-	.	.	-	.	.	.	.	.	.
O=C(COC(=O)c1n[nH]c2ccccc12)Nc1ccc(S(=O)(=O)N2CCCC2)cc1	-	-	104	46	-	-	110	-	-	-
Cc1cccc(-c2nc(CN3CCCC(C(=O)NC4CCCC4)C3)c(C)o2)c1 (stereo unspecified)	-	-	-	-	-	-	.	.	.	.
COc1ccccc1-c1ccc(OCCCN2CCC(C(O)(c3ccccc3)c3ccccc3)CC2)cc1	-	.	-	-	.	.	.	.	.	.
CCCOc1ccc(Br)cc1CSC(=N)N	-	-	50	54	-	-	95	5.8	15	49
CCCCOc1ncnc2c1[nH]c1ccc(OCC)cc12	-	-	-	-	-	-	.	.	.	.
O=[N+]([O-])c1cccc2ccc(N3CCOCC3)nc12	-	-	-	-	-	-	.	.	.	.
Cn1c(CN2CCCCC2)nc2cc(NC(=O)c3ccc(Cl)cc3)ccc21	-	-	81	62	-	-	48	-	-	48
CC(C)c1ccc(CN2CCN(C(=O)CSc3nnnn3C3CC3)CC2)cc1	-	-	97	63	-	-	107	-	-	51
Cc1cc(-n2c(C)cc(C(=O)CSc3ncnc4ccccc34)c2C)no1	-	-	91	54	-	-	-	-	-	60
COc1cc(/C=N/NC(=O)c2cccc([N+](=O)[O-])c2)cc(OC)c1O	-	-	-	-	-	-	.	.	.	.
Cc1ccc(OCc2nnc(SCC(=O)Nc3ccc(OCc4ccccc4)cc3)n2-c2ccc(Cl)cc2)cc1	-	.	.	-	.	.	.	.	.	.
N#C[C@@H]1N[C@H](CO)[C@@H]1c1ccccc1	-	.	.	-	.	.	.	.	.	.
COc1ccc(CC2(CO)CCN(Cc3cnn(-c4ccccc4)c3)CC2)cc1	-	-	-	-	-	-	.	.	.	.
COC(=O)[C@]12C[C@H](CC(=O)N3CCCCC3)C(=O)N(Cc3ccco3)C1=C[C@H](C(C)(C)C)O[C@@H]2C	-	.	.	-	.	.	.	.	.	.
CC(C)CN1C(=O)[C@]2(CC(=O)N(C)C2c2ccccc2)c2cc(-n3cc(-c4ccccc4)nn3)ccc21 (stereo partly specified)	-	.	.	-	.	.	.	.	.	.
CCCCCCCCCCn1c2c(c(=N)c3c1CCC3)CCC2	-	96	28	81	79	70	39	24	21	79
CCOC(=O)c1ccc(NC(=O)c2ccc(CN3CCOCC3)cc2)cc1	-	-	94	50	-	-	110	-	-	38
SMILES	SRC2 inh	LRH-1 inv ag	GalR3 antagonist	COUP-TFII inh	NCOA3 inh	NCOA1 inh	GalR3 conf	HEK-CNG parental	Gal4-VP16 ctr	COUP-TFII conf
CN(C)c1ccc(C=c2c3ccccc3n3c2c2c([n+]3C)CCCC2)cc1	-	94	81	88	79	69	89	-	28	82
CCOc1ccc(NC(=O)c2ccc(CN3CCc4ccccc4C3)cc2)cc1	-	-	103	48	-	-	108	-	-	41
O=C(NC1CCN(Cc2ccccc2)CC1)c1ccc(S(=O)(=O)NCc2ccco2)cc1	-	-	63	48	-	-	52	-	-	-
O=C(Nc1cccc([N+](=O)[O-])c1)c1cc2ccccc2cc1O	-	-	62	63	-	-	74	-	-	-
CC(C)C(NC(=O)Cc1ccccc1)C(=O)N1CCN(c2cccc(Cl)c2)CC1 (stereo unspecified)	-	-	44	65	-	-	-	-	-	-
Cc1oc(-c2ccc(Cl)cc2)nc1CN1CCCC(C(=O)N2CCN(C(=O)c3ccco3)CC2)C1 (stereo unspecified)	-	-	84	74	-	-	101	-	14	63
Cc1c(C)c2ccc(OCC(=O)Nc3ccccn3)c(C)c2oc1=O	68.7	76.5	-	77.9	80.8	74.1	.	.	82.3	98.0
COc1ccc(CC(=O)Nc2cccc(S(=O)(=O)N3CCOCC3)c2)cc1OC	-	-	41	47	-	-	18	-	-	-
CN(c1ccccc1)S(=O)(=O)c1ccc(Cl)nc1	-	-	-	-	-	-	.	.	.	.
C=CC[n+]1c(/C=C2\C=Cc3cc(C)ccc3N2CC)ccc2ccccc21	-	89	45	75	71	-	64	6.1	18	76
CC(C)(C)c1ccc(C(=O)Nc2ccc(CN3CCS(=O)(=O)CC3)cc2)cc1	-	-	34	47	-	-	103	-	-	-
O=C(CN1CCC(c2nc3ccccc3s2)CC1)NCc1cccs1	-	-	78	53	-	-	76	1.8	-	-
COc1ccc2c(c1)c(/C=C/c1cc[n+](C)cc1)cn2C	-	-	-	-	-	-	.	.	.	.
COc1ccc(C(=O)C2(C(=O)NCc3ccccc3)CC(c3ccccc3C(F)(F)F)=NO2)cc1 (stereo unspecified)	-	.	.	-	.	.	.	.	.	.
Cc1sc2ncnc(NCC(O)c3ccccc3)c2c1C (stereo unspecified)	-	-	38	43	-	-	25	-	-	-
